According to PubChem BioAssay (Tox21):
Records with an inconclusive call do not appear. Activity calls are given as the source filed them. Unless noted, calls come from the whole dose curve; as a rule, active = well fitted curve in the direction sought with a large enough effect in the repeat runs; inconclusive = weak or mixed curves; inactive = no such curve, though single readings can be large; an effect the other way counts as inactive or inconclusive.

Columns and labels:
[1] = qHTS assay to identify small molecule agonists of the peroxisome proliferator-activated receptor delta (PPARd) signaling pathway - cell viability counter screen (AID 743211); note: nearly all actives have a fitted effect of over 55% in size
Procedure, shortened: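 Viability was measured as CellTiter-Glo luminescence (30 min, room temperature) in the same wells as the beta-lactamase readout. GeneBLAzer PPARd UAS-bla HEK293H cells received compound after 5 h plating and were incubated 17 h at 37 C.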

[2] = target: Peroxisome proliferator-activated receptor delta (Homo sapiens) (UniProt Q03181); assay: qHTS assay to identify small molecule agonists of the peroxisome proliferator-activated receptor delta (PPARd) signaling pathway (AID 743212; calls by dose curve)
Sequence of Peroxisome proliferator-activated receptor delta (Homo sapiens) (Q03181 whole entry, looked up): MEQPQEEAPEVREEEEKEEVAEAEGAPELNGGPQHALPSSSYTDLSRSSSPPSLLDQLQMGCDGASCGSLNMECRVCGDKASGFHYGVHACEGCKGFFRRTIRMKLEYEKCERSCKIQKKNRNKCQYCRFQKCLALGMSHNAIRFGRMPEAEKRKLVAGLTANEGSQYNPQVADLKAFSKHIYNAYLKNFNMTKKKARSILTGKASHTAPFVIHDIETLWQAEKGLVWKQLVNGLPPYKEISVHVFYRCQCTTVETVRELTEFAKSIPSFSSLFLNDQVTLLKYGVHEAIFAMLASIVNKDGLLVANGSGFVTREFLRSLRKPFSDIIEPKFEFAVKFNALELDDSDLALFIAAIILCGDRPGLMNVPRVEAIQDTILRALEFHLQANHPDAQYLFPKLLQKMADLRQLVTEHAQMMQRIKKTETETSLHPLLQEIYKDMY
Procedure, shortened: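 Read-out: beta-lactamase FRET fluorescence after 2 h room-temperature incubation with LiveBLAzer B/G substrate. Cells were HEK293H carrying a UAS-bla reporter for PPARd, treated at 37 C with DMSO-dissolved compounds.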

[3] = qHTS assay to identify small molecule antagonists of the peroxisome proliferator-activated receptor delta (PPARd) signaling pathway - cell viability counter screen (AID 743213); note: nearly all actives have a fitted effect of over 50% in size
Procedure, shortened: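 PPARd-bla HEK293H cells (3000/well) got compound plus 300 nM L165041 agonist for 17 h at 37 C. Viability in the same wells came from CellTiter-Glo luminescence after 30 min at room temperature.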

[4] = target: Peroxisome proliferator-activated receptor delta (Homo sapiens) (UniProt Q03181); assay: qHTS assay to identify small molecule antagonists of the peroxisome proliferator-activated receptor delta (PPARd) signaling pathway (AID 743215; active = well fitted inhibition curve with a large enough effect in the signal ratio in the repeat runs, not every such curve was filed as active; the % refers to the signal ratio;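 note: cells stimulated with agonist L165041 at 300 nM final during compound exposure; series mostly up to about 62 µM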)
Procedure, shortened: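 Screen format: qHTS, antagonist mode. HEK293H PPARd-bla cells received compound and 300 nM L165041 (final), 17 h, 37 C. Beta-lactamase detected via FRET substrate fluorescence, 2 h, room temperature.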

[5] = qHTS assay to identify small molecule agonists of the farnesoid-X-receptor (FXR) signaling pathway - cell viability counter screen (AID 743218); note: nearly all actives have a fitted effect of over 45% in size
Procedure, shortened: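 Same-well cytotoxicity check on FXR-UAS-bla HEK 293T cells: 5 h attachment, 16 h compound at 37 C, CellTiter-Glo luminescence read at room temperature after 30 min.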

[6] = target: Bile acid receptor (Homo sapiens) (UniProt Q96RI1); assay: qHTS assay to identify small molecule agonists of the farnesoid-X-receptor (FXR) signaling pathway (AID 743220; active = well fitted activation curve with a large enough effect in the signal ratio in the repeat runs, not every such curve was filed as active; the % refers to the signal ratio)
Sequence of Bile acid receptor (Homo sapiens) (Q96RI1 whole entry, looked up): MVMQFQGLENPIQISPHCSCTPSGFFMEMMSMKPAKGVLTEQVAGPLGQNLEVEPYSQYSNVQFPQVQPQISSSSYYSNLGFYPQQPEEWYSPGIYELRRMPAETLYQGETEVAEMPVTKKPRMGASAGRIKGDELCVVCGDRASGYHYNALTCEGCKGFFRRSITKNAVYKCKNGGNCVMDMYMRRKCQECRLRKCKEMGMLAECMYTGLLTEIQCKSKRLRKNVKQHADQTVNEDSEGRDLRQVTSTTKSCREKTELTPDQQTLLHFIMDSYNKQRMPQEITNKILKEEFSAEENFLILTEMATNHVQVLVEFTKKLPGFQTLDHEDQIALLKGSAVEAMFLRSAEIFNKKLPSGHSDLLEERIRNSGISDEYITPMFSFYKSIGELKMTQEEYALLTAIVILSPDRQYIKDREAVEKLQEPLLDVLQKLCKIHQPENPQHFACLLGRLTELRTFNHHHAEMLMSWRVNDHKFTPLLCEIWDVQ
Procedure, shortened: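 FXR-UAS-bla HEK 293T cells carrying a UAS-driven beta-lactamase reporter were plated for 5 h at 37C/5% CO2, then exposed to DMSO-dissolved Tox21 10K compounds for 16 h at 37C. A LiveBLAzer B/G FRET substrate was loaded for 2 h at room temperature before fluorescence reading.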

[7] = qHTS assay to identify small molecule antagonists of the farnesoid-X-receptor (FXR) signaling pathway - cell viability counter screen (AID 743221; active = well fitted cell-killing curve with a large enough effect in the repeat runs, not every such curve was filed as active; note: nearly all actives have a fitted effect of over 50% in size)
Procedure, shortened: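 Cytotoxicity counter screen run in the FXR-bla reporter wells: HEK 293T cells exposed to compound with 50 uM (final) chenodeoxycholic acid for 16 h, 37 C, then viability measured by CellTiter-Glo luminescence after 30 min, room temperature.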

[8] = target: Vitamin D3 receptor (Homo sapiens) (UniProt P11473); assay: qHTS assay to identify small molecule agonists of the vitamin D receptor (VDR) signaling pathway (AID 743222; calls by dose curve)
Sequence of Vitamin D3 receptor (Homo sapiens) (P11473 whole entry, looked up): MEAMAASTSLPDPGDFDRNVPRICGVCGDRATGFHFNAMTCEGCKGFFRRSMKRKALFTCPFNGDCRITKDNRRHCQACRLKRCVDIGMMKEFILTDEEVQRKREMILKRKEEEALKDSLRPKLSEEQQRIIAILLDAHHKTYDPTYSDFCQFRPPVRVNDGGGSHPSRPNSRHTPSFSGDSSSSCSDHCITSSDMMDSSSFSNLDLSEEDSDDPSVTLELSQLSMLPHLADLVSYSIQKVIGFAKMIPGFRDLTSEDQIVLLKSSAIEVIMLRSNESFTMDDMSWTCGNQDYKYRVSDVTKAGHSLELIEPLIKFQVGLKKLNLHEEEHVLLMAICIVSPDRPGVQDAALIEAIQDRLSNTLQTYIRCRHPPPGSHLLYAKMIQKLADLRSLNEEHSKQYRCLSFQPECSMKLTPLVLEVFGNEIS
Procedure, shortened: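 Using LiveBLAzer B/G FRET detection, agonism was scored in VDR-bla cells exposed overnight (16 h, 37C) to DMSO-dissolved compounds; substrate incubation was 2 h at room temperature.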

[9] = target: Vitamin D3 receptor (Homo sapiens) (UniProt P11473); assay: qHTS assay to identify small molecule antagonists of the vitamin D receptor (VDR) signaling pathway (AID 743223; active = well fitted inhibition curve with a large enough effect in the signal ratio in the repeat runs, not every such curve was filed as active; the % refers to the signal ratio)
Procedure, shortened: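 Antagonist mode: compound added to VDR-bla cells alongside agonist 1alpha,25-dihydroxyvitamin D3 (3 nM final), incubation 16 h at 37C. Read-out is LiveBLAzer FRET fluorescence, 2 h at room temperature.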

[10] = target: Bile acid receptor (Homo sapiens) (UniProt Q96RI1); assay: qHTS assay to identify small molecule antagonists of the farnesoid-X-receptor (FXR) signaling pathway (AID 743217; active = well fitted inhibition curve with a large enough effect in the signal ratio in the repeat runs, not every such curve was filed as active; the % refers to the signal ratio)
Procedure, shortened: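 Quantitative HTS, beta-lactamase reporter format: FXR-UAS-bla HEK 293T cells co-treated 16 h at 37 °C with compounds and 50 uM final chenodeoxycholic acid, then read by B/G FRET fluorescence.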

Measured: Potency

N#CCCC#N
not listed: [9] | [10]
inactive: all other assays above

CCN(CC)CCOC(=O)C(C)(c1ccccc1)c1ccccc1
inactive: [1] | [2] | [3] | [4] | [5] | [7]

CCCSC(=O)Cl
not listed: [10]
inactive: all other assays above

COCC(=O)N(c1c(C)cccc1C)N1CCOC1=O
not listed: [7] | [10]
inactive: all other assays above

Clc1ccccc1N1CCNCC1
inactive: [1] | [2] | [3] | [4] | [5] | [7]

O=C1OC(c2ccc(O)c(S(=O)(=O)O)c2)(c2ccc(O)c(S(=O)(=O)O)c2)c2c(Br)c(Br)c(Br)c(Br)c21
not listed: [9] | [10]
inactive: all other assays above

CC(=O)C(Cl)Cl
not listed: [8] | [9] | [10]
inactive: all other assays above

OC(c1ccc(F)cc1)(c1cncnc1)c1ccccc1Cl (stereo not drawn)
inactive: [1] | [2] | [3] | [4] | [5] | [7]

CCOP(=O)(OCC)OP(=O)(OCC)OCC
not listed: [9] | [10]
inactive: all other assays above

COP(N)(=S)Oc1ccccc1C(=O)OC(C)C (stereo not drawn)
not listed: [6] | [9] | [10]
inactive: all other assays above

NC1=NC(=O)C(c2ccccc2)O1 (stereo not drawn)
not listed: [7] | [9] | [10]
inactive: all other assays above

O=[N+]([O-])c1cccc2c([N+](=O)[O-])cccc12
inactive: [1] | [2] | [3] | [4] | [5] | [7]

CC1CCC(=O)O1 (stereo not drawn)
not listed: [6] | [9] | [10]
inactive: all other assays above

CCOP(=O)(N=C1SCCS1)OCC
inactive: [1] | [2] | [3] | [4] | [5] | [7]

COP(=S)(OC)Oc1ccc(S(N)(=O)=O)cc1
not listed: [10]
inactive: all other assays above

CC1(C)CON(Cc2ccccc2Cl)C1=O
not listed: [6] | [9] | [10]
inactive: all other assays above

O=[N+]([O-])c1cccc(O)c1
not listed: [10]
inactive: all other assays above

CCC1(c2ccccc2)C(=O)N=C(O)NC1=O (stereo not drawn)
not listed: [6] | [9] | [10]
inactive: all other assays above

N#CCNCC#N
not listed: [6] | [9] | [10]
inactive: all other assays above

ClC(Cl)Br
not listed: [6] | [9] | [10]
inactive: all other assays above

CCCSC(=O)N(CCC)CCC
not listed: [6] | [9] | [10]
inactive: all other assays above

CCc1cc2c(s1)-n1c(C)nnc1CN=C2c1ccccc1Cl
not listed: [6] | [10]
inactive: all other assays above

C#CCN1C(=O)COc2cc(F)c(N3C(=O)C4=C(CCCC4)C3=O)cc21
not listed: [6] | [10]
inactive: all other assays above

O=C1CN=C(c2ccccc2)c2cc([N+](=O)[O-])ccc2N1
not listed: [6] | [7] | [10]
inactive: all other assays above

Nc1cc2c3c(c1)C(c1ccccc1)=N[C@@H](NC(=O)c1cccnc1)C(=O)N3CC2
not listed: [6] | [9] | [10]
inactive: all other assays above

COc1cc(OC)nc(NC(=O)NS(=O)(=O)c2ncccc2C(=O)N(C)C)n1
not listed: [6] | [10]
inactive: all other assays above

c1cc2c(c(N3CCNCC3)c1)OCCO2
not listed: [6] | [9] | [10]
inactive: all other assays above

OCCSCSCCO
not listed: [6] | [10]
inactive: all other assays above

OC(Cn1cncn1)(c1ccc(F)cc1)c1ccccc1F (stereo not drawn)
not listed: [6] | [10]
inactive: all other assays above

CC(=O)CC(c1ccc(Cl)cc1)c1c(O)c2ccccc2oc1=O (stereo not drawn)
inactive: [1] | [2] | [3] | [4] | [5] | [8]

CCCCc1c(C)nc(NCC)[nH]c1=O
not listed: [6] | [9] | [10]
inactive: all other assays above

O=NN1CCCCC1
not listed: [6] | [10]
inactive: all other assays above

CCC1(c2ccccc2)C(=O)NC(=O)NC1=O
not listed: [6] | [10]
inactive: all other assays above

CN1CCC(O)(c2ccc(F)cc2)C(C(=O)c2ccc(F)cc2)C1 (stereo not drawn)
not listed: [6] | [9] | [10]
inactive: all other assays above

O=C(O)c1ccc2[nH]cc(CCCCN3CC=C(c4ccccc4)CC3)c2c1
not listed: [6] | [9] | [10]
inactive: all other assays above

Cc1ccccc1CO[C@@H]1C[C@@]2(C(C)C)CC[C@]1(C)O2
inactive: [1] | [2] | [3] | [4] | [5] | [8]

CCOP(=S)(OCC)SCSP(=S)(OCC)OCC
not listed: [6] | [9] | [10]
inactive: all other assays above

COc1ccc(C(=O)N2CCCC2=O)cc1
inactive: [1] | [2] | [3] | [4] | [5] | [9]

O=c1oc2ccccc2c(O)c1C1CCCc2ccccc21 (stereo not drawn)
not listed: [6] | [10]
inactive: all other assays above

NC(=O)c1cc([N+](=O)[O-])cc([N+](=O)[O-])c1
not listed: [6] | [7] | [10]
inactive: all other assays above

COP(=S)(OC)Oc1c(Cl)cc(C)cc1Cl
not listed: [6] | [10]
inactive: all other assays above

CCOc1nc(C(Cl)(Cl)Cl)ns1
not listed: [6] | [10]
inactive: all other assays above

O=C(Oc1ccc(Br)cc1)N1CCN2CCC1CC2
not listed: [6] | [10]
inactive: all other assays above

CS(=O)(=O)c1cc(C(F)(F)F)ccc1C(=O)c1cnoc1C1CC1
not listed: [6] | [10]
inactive: all other assays above

C=C(C)CN(CC)c1c([N+](=O)[O-])cc(C(F)(F)F)cc1[N+](=O)[O-]
not listed: [6] | [9] | [10]
inactive: all other assays above

CCCCN(CCCCO)N=O
not listed: [6] | [10]
inactive: all other assays above

CC1COC2(c3ccccc3Cl)c3cc(Cl)ccc3NC(=O)CN12 (stereo not drawn)
not listed: [6] | [9] | [10]
inactive: all other assays above

COC(=O)COc1ccc(Cl)cc1Cl
inactive: [1] | [2] | [3] | [4] | [5] | [8]

CC(Cl)(Cl)[N+](=O)[O-]
not listed: [6] | [10]
inactive: all other assays above

CCC(C)(C)c1cc(-n2nc3ccccc3n2)c(O)c(C(C)(C)CC)c1
not listed: [6] | [10]
inactive: all other assays above

Oc1c(Cl)cccc1Cl
not listed: [6] | [10]
inactive: all other assays above

C[N+](=O)[O-]
not listed: [6] | [10]
inactive: all other assays above

CCN(Cc1ccc(Cl)nc1)/C(=C/[N+](=O)[O-])NC
not listed: [6] | [9] | [10]
inactive: all other assays above

CC1=C(C(=O)O)N2C(=O)[C@@H](N)[C@H]2SC1
not listed: [6] | [8] | [10]
inactive: all other assays above

NC(=O)O
not listed: [6] | [10]
inactive: all other assays above

O=C(Nc1ccccc1)c1ccccc1I
inactive: [1] | [2] | [3] | [5] | [7]

CC(C)CC#N
not listed: [3] | [10]
inactive: all other assays above

CN1C(=S)CN=C(c2ccccc2)c2cc(Cl)ccc21
not listed: [3] | [7] | [9]
inactive: all other assays above

Clc1cccc(N2CCNCC2)c1
not listed: [4] | [9] | [10]
inactive: all other assays above

CCOP(=S)(OCC)Oc1cc(-c2ccccc2)on1
inactive: [1] | [2] | [3] | [5] | [7] | [8]

O=C(N[C@H]1CN2CCC1CC2)c1cc2ccoc2cn1
inactive: [1] | [2] | [3] | [5] | [7]

CCCCOC(=O)c1ccccc1C(=O)O
inactive: [1] | [2] | [3] | [10] | [5] | [6]

ClCCCN1CCN(c2cccc(Cl)c2)CC1
inactive: [1] | [2] | [3] | [4] | [7]
